BH1578 lux ind – induces V. cholerae light production without autoinducers. V. cholerae BH1578 lux reporter, luminescence, 6 h. 350,000 tested, 0.16% active. AID 588436. activation, % at 18.7 µM; in the data active = activation mostly above about 9.7%, no sharp cut-off
SARS 3CLpro inh – SARS-CoV 3CLpro protease inhibition; AID 1706; inhibition, % at 6 µM; P0C6X7; recombinant SARS-CoV 3CLpro, quenched FRET peptide cleavage; 290,000 tested, 0.14% active; in the data active = inhibition above about 12%
VHR inh abs – DUSP3 (human) phosphatase inhibition | 290,000 tested, 0.52% active | recombinant VHR phosphatase, pNPP absorbance | P51452 | AID 1654 | inhibition, % at 13.3 µM; in the data active = inhibition above about 50%
Target sequence (P51452 whole entry, looked up): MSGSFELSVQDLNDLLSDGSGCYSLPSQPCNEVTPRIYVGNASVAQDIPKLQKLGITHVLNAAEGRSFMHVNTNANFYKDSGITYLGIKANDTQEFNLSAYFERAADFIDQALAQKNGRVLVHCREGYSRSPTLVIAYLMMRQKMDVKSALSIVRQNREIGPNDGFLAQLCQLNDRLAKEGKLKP
SSB-PriA inh – blocks PriA binding to SSB C-terminal tail; AlphaScreen SSBct-PriA binding, biotinylated peptide; inhibition, % at 33 µM; 430,000 tested, 0.6% active; in the data active = inhibition mostly above about 37%, no sharp cut-off; inactive = mostly below about 20%
CCHFV vOTU inh – blocks the CCHF virus ovarian tumor domain protease | CCHFV vOTU protease, Pep-AMC fluorescence | inhibition, % at 11.5 µM | AID 651958 | 370,000 tested, 0.55% active; in the data active = inhibition above about 30%
TcdB inh – blocks C. difficile toxin B glycohydrolase activity; inhibition, % at 9.99 µM; AID 652162; TcdB glycohydrolase enzymatic assay, plate reader; P18177; 350,000 tested, 0.24% active; in the data active = inhibition above about 10%
Hits are given with their value; i = inactive; nt = not tested or not shown; ! = not active in a repeat. Sampled rows, rich in hits. Any-hit rate of the full collection: about 1.3%.

SMILES | BH1578 lux ind | SARS 3CLpro inh | VHR inh abs | SSB-PriA inh | CCHFV vOTU inh | TcdB inh
CN(C)c1ccc(C=NNC(=O)CN(c2cccc(Cl)c2)S(C)(=O)=O)cc1Br | nt | nt | nt | i | nt | nt
Nc1nonc1-n1nnc(C(=O)N/N=C/c2cccc(Cl)c2)c1CN1CCCCCC1 | i | nt | nt | nt | i | i
COc1cc(=O)n(C)c2ccccc12 | 21 | i | i | i | i | i
Cc1cc(C)cc(-n2ncc3c(N(C)C)ncnc32)c1 | nt | nt | nt | i | nt | nt
c1ccc(-c2nnc(-c3ccco3)c(-c3ccco3)n2)nc1 | nt | nt | nt | 114 | nt | nt
O=C(NCCO)c1ccc2nc(-c3ccco3)c(-c3ccco3)nc2c1 | i | i | i | i | 77 | nt
C=C(C)CSc1nc(N)cc(=O)[nH]1 | 16.7 | i | i | i | i | nt
CCCCCCCCN1C(=O)[C@H](CC(=O)NCc2ccccc2)C[C@@]2(C(=O)OC)CC(C)(C)CC=C12 | nt | nt | nt | nt | i | i
O=[N+]([O-])c1ccc(N2CCCNCC2)c2ncccc12 | i | i | i | i | i | i
CCCCc1ccc(N2C(=O)[C@@H]3C(CC(N)=O)NC4(C(=O)Nc5ccc(F)cc54)[C@@H]3C2=O)cc1 (stereo partly specified) | i | i | 51 | i | i | nt
Cc1ccnc2nc(C(=O)Nc3nc(-c4ccccn4)cs3)nn12 | i | i | i | 71.8 | i | i
CCCN1CCCc2cc(CCNC(=O)C(=O)Nc3ccc(C)c(C)c3)ccc21 | nt | nt | nt | i | nt | nt
COc1ccc(Cl)cc1NC(=O)CN(C)CC(=O)Nc1ccc(S(N)(=O)=O)cc1 | i | i | 53 | i | i | i
Cc1ccc(-n2nc(C)c(Sc3ccccc3[N+](=O)[O-])c2N)cc1 | i | i | i | 39 | i | i
COC(=O)NC1(C(=O)Nc2nc(-c3ccccn3)cs2)CCCC1 | nt | nt | nt | 95.0 | nt | nt
O=c1cc(NCc2cccs2)[nH]c(=O)n1-c1ccc(Br)cc1 | nt | nt | nt | i | nt | nt
CCC(C(=O)N1CCN(Cc2ccc3c(c2)OCO3)CC1)n1c(=O)[nH]c2ccccc2c1=O (stereo unspecified) | i | i | 51 | i | i | i
N#CC1=C(N)Oc2c(ccc3cccnc23)C1c1cccnc1 (stereo unspecified) | i | i | i | 88.2 | i | nt
CCCN1CCCc2cc(CCNS(=O)(=O)c3ccc(NC(C)=O)cc3C)ccc21 | nt | nt | nt | 70.0 | nt | nt
O=C1CC(C(=O)Nc2ccc(Cl)c(Cl)c2)SC(=N/N=C/c2ccco2)N1 (stereo unspecified) | nt | nt | nt | i | nt | nt
CCN(CC)CCN(C(=O)Cc1cccc2ccccc12)c1nc2cc3c(cc2s1)OCO3 | nt | nt | nt | 35.0 | nt | nt
Cc1ccc(/C=N/NC(=O)c2cccc(S(=O)(=O)Nc3ccccc3Cl)c2)o1 | i | i | i | nt | i | 12
COC1(CNS(C)(=O)=O)CCSC1 (stereo unspecified) | nt | nt | nt | i | nt | nt
CNC(=O)C(=O)Nc1cc(Cl)ccc1C#N | nt | nt | nt | i | nt | nt
O=c1onc(-c2ccccc2)n1Cc1ccc([N+](=O)[O-])cc1 | i | nt | nt | nt | i | 10.4
SMILES | BH1578 lux ind | SARS 3CLpro inh | VHR inh abs | SSB-PriA inh | CCHFV vOTU inh | TcdB inh
Cc1nc2ccccc2c(=O)n1-c1cccc(NC(=O)COc2ccc(Cl)cc2Cl)c1 | nt | nt | nt | i | nt | nt
CC(C)N1C(=O)CC(Nc2cccc3cccc(N)c23)C1=O (stereo unspecified) | i | i | i | i | i | i
Cc1cc(C)n(/N=C/c2ccc(C(C)C)cc2)c(=O)c1C#N | i | i | 51 | nt | i | i
Cc1ccc(NC2CCCN(C(=O)CCN3CCOCC3)C2)cc1C (stereo unspecified) | i | i | 53 | i | i | i
O=C(Nc1nc(-c2ccccn2)cs1)C12CC3CC(CC(O)(C3)C1)C2 | i | i | i | 76.4 | i | i
O=C(CSc1ccc2nnc(-c3ccc(F)cc3)n2n1)N1CCOCC1 | i | i | nt | i | i | 23.5
COCCN1C(=O)C(=O)C(=C(O)c2ccc(S(=O)(=O)N3CCOCC3)cc2)C1c1cccc([N+](=O)[O-])c1 (stereo unspecified) | nt | nt | nt | i | nt | nt
O=C1NC(=S)NC(=O)C1=Cc1ccc(N2CCOCC2)cc1 | nt | nt | nt | i | nt | nt
CCc1ccc(NC(=O)CSc2ncc(S(=O)(=O)c3ccc(C)cc3C)c(=O)[nH]2)cc1 | nt | nt | nt | 69.0 | nt | nt
CCc1nc2c(OCCC3CCCCC3)cccn2c1N(C)C(=O)C1CC1 | i | nt | nt | nt | nt | nt
O=c1[nH]c(-c2ccccn2)cs1 | nt | nt | nt | 63 | nt | nt
COc1ccc(C2=Nn3c(nnc3-c3ccccn3)SC2)cc1OC | i | i | i | 83 | i | nt
Cc1cc(C)c(OCC(=O)Nc2nc(-c3ccccn3)cs2)c(C)c1 | i | i | i | i | i | i
COc1ccccc1Nc1ccc([N+](=O)[O-])cc1N | i | i | 53.4 | i | i | i
O=C(C[n+]1ccccc1)NN=Cc1cc(Br)cc(Br)c1O | nt | nt | nt | 57 | nt | nt
OC(c1ccc(F)cc1)c1nc(-c2ccoc2)cs1 (stereo unspecified) | i | nt | nt | nt | i | i
CC[N+]1=C(C)C(C)(C)c2cc(C)ccc21 | i | i | i | 52 | i | i
CC(O)(c1cccc(F)c1)c1nc(-c2cccc(C(F)(F)F)c2)cs1 (stereo unspecified) | i | nt | nt | nt | i | i
Cc1cccc2sc(NCCN3CCOCC3)nc12 | nt | nt | nt | i | nt | nt
C=CCn1c(C)c(C(=O)OC)sc1=Nc1ccccc1 | nt | nt | nt | i | nt | nt
COC(=O)c1ccc(NC(=O)COc2cccc3c2OC(C)(C)C3)cc1 | i | nt | nt | 46! | i | i
O=C(c1cnccn1)N(Cc1ccsc1)CC(F)(F)F | nt | nt | nt | i | nt | nt
Cc1ccccc1NC(=S)c1ccc2ccccc2n1 | i | i | i | 65.0! | i | i
CC(C)Nc1nc(C#N)nc(NC(C)C)n1 | i | i | i | 42.0 | i | nt
CCS(=O)(=O)N1Cc2ccccc2CC1C(=O)N1CCN(c2ccccc2)CC1 (stereo unspecified) | i | i | 52 | i | i | i
SMILES | BH1578 lux ind | SARS 3CLpro inh | VHR inh abs | SSB-PriA inh | CCHFV vOTU inh | TcdB inh
Cn1nnc2cc(C(=O)N3CCN(c4ccccn4)CC3)ccc21 | i | i | 53 | i | i | i
Cc1ccc(S(=O)Cc2ccc(C(=O)N3CCN(C(=O)c4ccco4)CC3)o2)cc1 (stereo unspecified) | i | i | i | i | i | i
O=C(NCCCS(=O)(=O)N1CCN(c2ccccn2)CC1)C1CC1 | nt | nt | nt | i | nt | nt
O=C1NN(c2cccc(Br)c2)C(=O)/C1=C\c1ccc(N2CCOCC2)cc1 | i | i | 53 | i | nt | nt
Cc1cnnn1-c1ccc(NC(=O)[C@H]2CC(=O)N(c3ccccc3)C2)cc1 | nt | nt | nt | i | nt | nt
O=S(=O)(NCC1CCN(c2cnccn2)CC1)c1ccccc1Cl | nt | nt | nt | i | nt | nt
O=C(/C=C/c1ccccc1Cl)OCC(=O)c1ccc[nH]1 | i | nt | nt | i | i | i
Cc1ccc(S(=O)(=O)NC[C@H]2CCCN2c2ccccc2)s1 | nt | nt | nt | 34 | nt | nt
O=C(CSc1nc2ccc(Cl)cc2[nH]1)NC1CCCc2ccccc21 (stereo unspecified) | i | i | i | i | i | i
COc1ccc(OCC(O)COc2ccc(C(=O)O)cc2)cc1 (stereo unspecified) | i | i | 51 | i | i | nt
CCc1ccc(-c2ccc(=O)n(Cc3nc(-c4ccc(C)cc4)no3)n2)cc1 | nt | nt | nt | i | nt | nt
C=CCOC(=O)C1=C(C)NC(=O)NC1c1ccc(Cl)cc1 (stereo unspecified) | i | i | i | 102 | i | i
N#Cc1ccc(COCC2CCN(Cc3ccc(F)c(F)c3)CC2)cc1 | nt | nt | nt | i | nt | nt
C=CCOC(=O)C1=C(C)NC(=O)NC1c1ccc(N(C)C)cc1 (stereo unspecified) | i | i | i | i | i | i
N#CC1(N2CCN(C(=O)c3ccccc3)CC2)CCCCC1 | i | i | 54 | i | i | i

Compound activity from PubChem.
